Compound activity deposited in PubChem by National Center for Advancing Translational Sciences (NCATS).
Most compounds without a hit are left out; they make up all but 21% or so of the library.
ClpP mod = qHTS Assay for Activators of ClpP. purified B. subtilis ClpP, FRET peptide cleavage, 20 min. ATP-dependent Clp protease proteolytic subunit (Bacillus subtilis (strain 168)), P80244. 340,000 compounds, 1.9% hits. Potency, µM (top dose mostly 57.5 µM); active = well fitted falling curve with a large enough effect; inconclusive = small, poorly fitted or top-dose-only effect; inactive = no such curve, though single readings can be large or run the other way; note: the source files actives as falling curves though it sought activators and does not explain the sign; nearly all actives have a fitted effect of over 65% in size
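ClpP 10 microg/mL final, pH 8 Tris/KCl buffer with BSA, glycerol, Tween-20; compound pinned in; FRET-FV substrate; RT 20 min; Ex320/Em430; ΔFRET vs ADEP 5.8 microM, DMSO, no enzyme.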
D3 antag = D3 dopamine receptor (human) antagonism; D3R cells, DiscoveRx beta-arrestin luminescence, antagonist mode; stronger effect = lower value; 360,000 compounds, 2.5% hits; P35462; max response, negative = inhibition, %; in the data active = max response below about -50%; inconclusive = no clear call, values can overlap the other calls
Target sequence (P35462 whole entry, looked up): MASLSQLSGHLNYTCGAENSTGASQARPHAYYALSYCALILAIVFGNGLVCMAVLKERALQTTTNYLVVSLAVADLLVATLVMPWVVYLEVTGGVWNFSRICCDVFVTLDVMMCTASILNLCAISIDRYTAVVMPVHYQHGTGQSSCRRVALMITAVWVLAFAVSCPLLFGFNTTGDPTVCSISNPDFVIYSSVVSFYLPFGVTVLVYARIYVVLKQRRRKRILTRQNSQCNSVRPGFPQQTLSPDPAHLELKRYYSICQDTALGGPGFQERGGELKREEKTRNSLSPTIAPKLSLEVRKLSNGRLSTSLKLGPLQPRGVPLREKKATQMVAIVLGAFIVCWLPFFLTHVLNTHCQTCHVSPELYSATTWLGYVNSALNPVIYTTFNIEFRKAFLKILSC
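Cells expressing the human receptor were seeded at 1500 cells/well, incubated overnight at 37 degrees C in 5% CO2, then exposed to library compounds with dopamine controls for 90 minutes at 37 degrees C before luminescent detection.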
DT40 TDP1 CPT = growth inhibition of DT40 Tdp1-/-;hTDP1 cells with camptothecin (screen for TDP1 inhibitors) | chicken DT40 Tdp1-/-;hTDP1 cells + 20 nM CPT, ATP luminescence, 48 h | Potency, µM (top dose mostly 46.2 µM), hits mostly inhibitors | 420,000 compounds, 12% hits; note: nearly all actives have a fitted effect of over 55% in size
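Chicken DT40 Tdp1-/- cells stably complemented with human TDP1 were seeded at 400 cells/well in medium containing 20 nM camptothecin, exposed to pin-transferred compounds, and grown at 37 °C for at least 48 hr. Viability was read as ATP luminescence.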
IL1B secr inh = inflammasome signaling inhibition, IL-1 beta readout; AID 743279; 360,000 compounds, 4.7% hits; activity change, % at 57.5 µM; THP-1 LPS/ATP IL-1B secretion, AlphaLISA, 16 h; stronger effect = lower value; in the data active = activity change below about -50%; inconclusive = mostly about -30% to -49%
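Secreted IL-1B measured by AlphaLISA bead assay after 16 h compound exposure of THP-1 cells; compounds (final up to 57.5 uM) added 1 h before LPS (250 ng/mL) and ATP (1.25 mM) stimulation; lower signal means less secretion.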
TDP1 cell noCPT = qHTS for Inhibitors of human tyrosyl-DNA phosphodiesterase 1 (TDP1): qHTS in cells in absence of CPT | Potency, µM (highest dose often 46.2 µM), usual class: inhibitors | AID 686978, 2013 | 420,000 compounds, 15% hits | DT40 Tdp1-/- hTDP1 cells, no CPT, ATP luminescence, 48 h; note: nearly all actives have a fitted effect of over 55% in size
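DT40 Tdp1-/-;hTDP1 cells, no CPT (DMSO vehicle only), 400 cells/well; compounds pin-transferred; ≥48 hr, 37 °C; CellTiter-Glo 30 min RT dark, luminescence read.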
DRD3 agonist = D3 dopamine receptor (human) agonism. D3R DiscoveRx beta-arrestin cells, luminescence, 90 min. max activation, %. 410,000 compounds, 0.58% hits. AID 652048; in the data active = max activation above about 30%
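Agonist-mode cell screen: cells plated at 1500/well and incubated overnight at 37 °C, then exposed to library compounds for 90 min at 37 °C. Detection reagent was added for 30–60 min at room temperature, and luminescence was read.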
Numbers stand for hits; - = inactive; ? = inconclusive; . = no result shown. Unless noted, calls come from the whole dose curve; as a rule, active = well fitted inhibition curve with a large enough effect; inconclusive = small, poorly fitted or top-dose-only effect; inactive = flat fitted curve, though single readings scatter.

SMILES	ClpP mod	D3 antag	DT40 TDP1 CPT	IL1B secr inh	TDP1 cell noCPT	DRD3 agonist
CCOC(=O)/C(C#N)=C/Nc1ccsc1C(C)=O	-	-	-	-	-	-
CCOc1ccc(-n2c(-c3ccc(Br)cc3)c[n+]3c2CCCCC3)cc1	.	-	4.6µM	-79	0.37µM	-
CNc1cncc(-c2cccc(O)c2)n1	-	-	?	-	-	-
O=C(Cc1cccs1)Nc1nnc(SCc2ccc(Br)cc2)s1	-	-	-	-	?	-
CCOC(=O)c1sc(NC(=O)CSc2nc(C)cc(-c3ccccc3)n2)c(C#N)c1C	-	-	-	-	-	-
Cc1ccc2c(c1)[C@H]1[C@H](CO2)[C@H](c2ccccc2)[C@]2(C)C(=O)Nc3ccc(F)cc3C(=O)N12	-	-	21µM	-61	21µM	-
CN1CCN(c2ccc(NC(=O)c3ccc(-c4ccc(Cl)cc4)o3)cc2)CC1	-	-	16µM	-99	21µM	-
O=C(Nc1ccccc1Cc1ccccc1)c1oc2ccccc2c1COc1ccccc1	28.2µM	-	?	-	?	-
CCOCCCNC(=O)CN1C(=O)/C(=C\c2ccc(C)cc2)Sc2ccccc21	-	-	21µM	-	?	-
Cc1cccc(N2C(=O)N3[C@H](c4ccc(Br)cc4)[C@@H]4C(=O)N(C(C)(C)C)C(=O)[C@@H]4[C@]3(C)C2=O)c1	-	-	18µM	-	?	-
c1ccc(Cn2nnnc2C(c2cccnc2)N2CCN(C3CCCCC3)CC2)cc1 (configuration not stated)	-	-	-	-	-	-
CC(C)Oc1ccc(CNC(=O)CN2C(=O)CCn3nc(-c4cn(C)c5ccccc45)cc32)cc1	-	.	?	.	?	-
Cc1ccc(NC(=O)c2cc(=O)c3ccccc3o2)cc1S(=O)(=O)N1CCCCC1	.	-	?	?	21µM	-
CC(=O)c1ccc(OCC(O)CN2CCN(c3ccc(F)cc3)CC2)cc1 (configuration not stated)	.	?	?	-	23µM	-
Cc1[nH]n(-c2ccccc2)c(=O)c1N=Nc1nccs1	-	?	18µM	-	23µM	-
C#CCN(C[C@H]1[C@H](OC(=O)NCc2ccccc2)[C@H](OC(=O)NCc2ccccc2)C[C@H]2C(=O)N(c3ccccc3)C(=O)[C@@H]12)S(=O)(=O)c1ccc(C)cc1	-	-	-	-	-	-
CCOC(=O)N1CCN(Cc2cc(=O)oc3ccc4ccccc4c23)CC1	-	-	23.1µM	-	?	-
O=C(c1ccccc1N1CCOCC1)N1CCCC(Nc2ccc(F)cc2)C1 (configuration not stated)	-	-	-	-	-	-
Cc1ccc(CNC(=O)CN(C(=O)C2(C)CC(=O)N=C3C=CC=CN32)c2ccccc2F)cc1 (configuration not stated)	.	-	-	-	?	-
COc1ccccc1C(=O)Nn1c(C2CCC2)nc2ccccc2c1=O	-	-	13µM	-	?	-
COc1ccccc1NS(=O)(=O)c1ccc(C(=O)N2CC(C)OC(C)C2)cc1 (configuration not stated)	-	-	?	-	-	-
COc1cc(C(N)=O)cc(Br)c1OCc1ccccc1	-	-	?	-	?	-
